An excerpt weighted towards active compounds, which were near 32% of everything screened.
CYP2C9 act: increases human cytochrome P450 2C9 activity; recombinant CYP2C9, luciferin-H conversion, luminescence; stronger effect = higher value; factor 1 = untreated enzyme, 0 = blocked; P11712; AID 1024; activation factor at 5 µM; actives 1.4% (n = 96,000);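 active = activation factor of 2 or more for CYP2C9 at a 5 µM dose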;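 note: 0 = sulfaphenazole-blocked wells and 1 = vehicle-only wells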
Target sequence (P11712 whole entry, looked up): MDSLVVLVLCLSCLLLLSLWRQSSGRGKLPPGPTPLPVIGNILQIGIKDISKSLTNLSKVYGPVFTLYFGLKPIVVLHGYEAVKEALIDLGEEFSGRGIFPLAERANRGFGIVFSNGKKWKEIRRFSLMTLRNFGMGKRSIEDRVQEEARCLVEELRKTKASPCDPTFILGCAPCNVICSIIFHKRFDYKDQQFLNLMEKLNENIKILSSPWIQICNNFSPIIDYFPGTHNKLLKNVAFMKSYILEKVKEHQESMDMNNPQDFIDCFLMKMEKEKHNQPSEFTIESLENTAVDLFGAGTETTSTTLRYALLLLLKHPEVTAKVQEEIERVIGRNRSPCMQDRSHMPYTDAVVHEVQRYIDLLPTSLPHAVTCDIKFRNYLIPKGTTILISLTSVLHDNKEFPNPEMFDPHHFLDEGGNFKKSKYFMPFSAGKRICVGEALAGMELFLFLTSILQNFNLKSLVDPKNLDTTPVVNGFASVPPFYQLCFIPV
PostGolgi yeast: growth inhibition of a yeast mutant, post-Golgi transport screen. actives 0.9% (n = 98,000). inhibition, % at 10 µM. post-Golgi transport phenotypic cell assay. AID 739;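 note: yeast cells grown in 1536-well plates; yeast grown about 18 h at 30C before absorbance read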
CYP2C19 inhib: blocks human cytochrome P450 2C19 | AID 778 | inhibition, % at 5 µM | CYP2C19 Supersomes, luciferin-H EGE luminescence, 30 min | P33261 | actives 21% (n = 96,000);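 active = CYP2C19 inhibition above a set limit at 5 µM in the primary screen, cut at about 50% in these data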;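 note: plate controls were negative control wells for no effect and 2.5 mM tranylcypromine positive control for full effect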
PostGolgi ctrl: growth of the yeast control strain, post-Golgi counter-screen | actives 5% (n = 98,000) | efflux-deficient yeast background strain, growth absorbance A615, 16 h | inhibition, % at 10 µM
CYP2C9 inhib: human CYP2C9 inhibition. CYP2C9 Supersomes, luciferin-H conversion, luminescence. P11712. inhibition, % at 5 µM. actives 20% (n = 96,000);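 active = blocking of liver enzyme CYP2C9 beyond about 50% at 5 µM, limit read from the data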
CYP2C19 activ: increases human CYP2C19 enzyme activity; P33261; recombinant CYP2C19, luciferin-H EGE luminescence; stronger effect = higher value; 0 = fully inhibited enzyme, 1 = untreated enzyme; activation factor at 5 µM; 96,000 tested, under 10 active; AID 1025;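 active = activation factor of at least 2 at 5 µM in the primary screen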;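 note: 0 = wells with 2.5 mM tranylcypromine and 1 = vehicle-only wells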
The depositor's hits bear a star; . = no result shown. Cut-off read from the data, not from the text of the source, unless noted: active = inhibition above about 30%; inactive = the rest.

SMILES | CYP2C9 act | PostGolgi yeast | CYP2C19 inhib | PostGolgi ctrl | CYP2C9 inhib | CYP2C19 activ
COc1ccc(N2CCN(C(=O)C3CCCN(S(=O)(=O)c4cccc5cccnc45)C3)CC2)cc1 (configuration not stated) | 1.1 | -8.6 | 65.4* | 3.9 | -12.2 | 0.3
Cn1c(CSCc2ccccc2Cl)nnc1SCC(=O)Nc1nccs1 | 0.4 | 9.6 | 49.0 | 7.8 | 61.3* | 0.5
Cc1c(NS(=O)(=O)N2CCCCC2)c(=O)n(-c2ccccc2)n1C | 0.9 | 3.5 | 73.7* | 9.6 | 9.5 | 0.3
COc1ccccc1-n1c(CNC(=O)COc2ccccc2)n[nH]c1=S | 1.1 | -3.5 | 33.4 | -3.0 | -8.7 | 0.7
O=C(NCc1cccnc1)/C(=C/c1ccc(-c2ccc(Cl)cc2)o1)S(=O)(=O)c1ccccc1 | 0.5 | 12.7 | 67.2* | 22.6 | 49.4 | 0.3
CCSc1nnc(NC(=O)C2C3C=CC(C3)C2C(=O)O)s1 (configuration not stated) | 0.8 | 17.1 | 23.1 | 2.9 | 24.4 | 0.8
Cc1cc2occ(CC(=O)NC3=NCCS3)c2cc1C(C)C | 1.2 | -1.7 | 26.3 | 13.7 | -19.9 | 0.7
COc1ccc(N2CCN(C(=O)c3sc4nc(-c5ccc(F)cc5)cn4c3C)CC2)cc1 | 1 | . | -11.5 | . | -4.5 | 1.1
O=C(NCCOC12CC3CC(CC(C3)C1)C2)c1cccc(Br)c1 | 0.7 | 1.4 | 71.7* | 20.3 | 29.5 | 0.3
CCCc1[nH]nc2c1C(CCc1ccccc1)C(C#N)=C(N)O2 (configuration not stated) | 0.3 | -2.2 | 76.7* | 20.2 | 68.8* | 0.2
CC(C)Oc1ccc(N2CC(C(=O)Nc3ccc4c(c3)OCO4)CC2=O)cc1 (configuration not stated) | 0.8 | -0.7 | -2.2 | 0.6 | 21.0 | 1
CCc1ccc2[nH]c(=O)c(C(c3nnnn3Cc3ccco3)N3CCC(C)CC3)cc2c1 (configuration not stated) | 0.6 | 1.5 | 59.6* | 7.8 | 38.3 | 0.4
CCc1nnc(NC(=O)CSc2nnc(Cc3ccccc3)o2)s1 | 0.7 | 14.3 | 30.6 | -6.8 | 29.7 | 0.7
O=C(CCn1c(=O)c2ccccc2n(Cc2ccccc2)c1=O)NCc1ccc2c(c1)OCO2 | 0.7 | 18.2 | 51.6* | 13.2 | 33.7 | 0.5
CC1=C(CC(=O)c2ccc(Cl)cc2)C(=O)c2ccccc2C1=O | 0.6 | -1.3 | 50.8* | 8.0 | 44.3 | 0.5
Cc1cccc(C)c1NC(=O)C(C)c1ccc(-c2ccccc2)c(F)c1 (configuration not stated) | 0.2 | 6.3 | 5.2 | 26.4 | 82.5* | 0.9
C=CCN(C(=O)CCC(=O)Nc1cc(C)on1)C(C(=O)NC1CCCC1)c1cccnc1 (configuration not stated) | 0.3 | -2.4 | 44.8 | 16.8 | 67.8* | 0.6
Cc1ccc(C(=O)Nc2ccc(O)cc2C(=O)O)cc1C | 0.9 | -15.1 | 10.9 | -0.7 | 6.3 | 0.9
O=C(C1CC(c2ccccc2O)=NO1)N1CCCCC1 (configuration not stated) | 0.5 | 11.9 | 70.3* | -7.4 | 47.2 | 0.3
COc1ccc(CN(Cc2nc3ccccc3c(=O)[nH]2)C(=O)C(C)(C)C)cc1 | 1 | -5.9 | 27.5 | -6.8 | 3.5 | 0.7
O=C(COC(=O)c1cccnc1Nc1cccc(C(F)(F)F)c1)NCCN1C(=O)CSC1=O | 0 | -3.1 | 62.7* | 12.6 | 96.8* | 0.4
CCSc1nc2ccccc2n1C(=O)/C=C\c1ccc(OC)c(OC)c1 | 0.9 | -2.2 | 4.1 | -0.7 | 9.8 | 1
COc1ccc(NC(=O)C2CCN(S(=O)(=O)c3cccc4cccnc34)CC2)cc1 | 1.5 | -4.3 | 8.6 | 12.4 | -52.9 | 0.9
Cc1ccc(C)c(Cn2nnc3c(=O)[nH]c(C4CCN(C(=O)c5cccs5)CC4)nc32)c1 | 0.1 | -4.0 | 51.0* | 5.6 | 87.6* | 0.5
CCOc1ccc(NC(=O)CS(=O)(=O)c2cn(C)c3ccccc23)cc1 | 1 | -3.8 | 8.7 | . | -2.5 | 0.9
SMILES | CYP2C9 act | PostGolgi yeast | CYP2C19 inhib | PostGolgi ctrl | CYP2C9 inhib | CYP2C19 activ
Cc1ccc2c(c1)c1ncnc(N3CCN(c4ccccc4)CC3)c1n2C | 0.8 | 17.4 | 9.9 | 52.6* | 15.5 | 0.9
CCOc1ccccc1NC(=O)CCS(=O)(=O)c1cccc2nonc12 | 0.9 | 1.6 | 67.2* | 7.7 | 8.2 | 0.3
Cc1ccc(SCc2[nH]nc3c2C(c2ccc(C)o2)C(C#N)=C(N)O3)cc1 (configuration not stated) | 1.2 | -1.3 | 0.8 | 23.6 | -18.0 | 1
CC(C)C1Nc2ccc(S(N)(=O)=O)cc2C2C=CCC21 (configuration not stated) | 0.7 | 5.0 | 69.3* | 4.0 | 25.4 | 0.3
COC(=O)C1(C)Nc2ccccc2C(=O)N1c1ccccc1C (configuration not stated) | 0.8 | -11.5 | 37.3 | 10.3 | 19.0 | 0.6
Cc1cc(OCc2nn[nH]n2)c2c(C)c(CC(=O)O)c(=O)oc2c1 | 0.9 | -10.2 | 0.1 | 9.0 | 6.4 | 1
CCOC(=O)CC1Sc2ccccc2NC1=O (configuration not stated) | 1.1 | -1.4 | 38.5 | 0.1 | -14.3 | 0.6
Nc1nc(Cl)cc(N2CCC(c3cc(-c4ccc(Cl)cc4Cl)n[nH]3)CC2)n1 | 1 | 42.8* | 24.4 | 81.8* | -4.4 | 0.8
Cc1ccc(-n2cnc3cc(NCc4cccs4)ccc32)cc1 | 0.1 | -11.3 | 89.5* | 14.8 | 93.3* | 0.1
CC1CCc2sc(C(=O)NCc3ccc(F)cc3)cc2C1 (configuration not stated) | 0.8 | -5.0 | 16.6 | 13.0 | 17.5 | 0.8
CSc1nnc(N(CCC#N)CCC#N)s1 | 0.9 | -10.7 | -6.9 | -3.8 | 9.3 | 1.1
Fc1ccc(CSc2nnc(-c3cccs3)o2)cc1 | 0.3 | -3.4 | 77.7* | 1.6 | 71.9* | 0.2
COCCOC(=O)C1=C(C)NC2=C(C(=O)CCC2)C1c1ccc(N(C)C)cc1 (configuration not stated) | 0.7 | . | 20.7 | . | 30.0 | 0.8
O=C1C2CCCN2C(c2ccc(F)cc2)N1c1cccc(Cl)c1 (configuration not stated) | 0.9 | -2.7 | 16.7 | 5.3 | 8.6 | 0.8
O=S(=O)(c1ccc2oc3ccc(S(=O)(=O)N4CCCCC4)cc3c2c1)N1CCCCC1 | 0.3 | 1.7 | 4.7 | 14.8 | 65.5* | 1
Cc1ccc(N(CC(=O)N/N=C/c2ccco2)S(=O)(=O)c2ccccc2)cc1 | 0.8 | 9.5 | 49.7 | 3.5 | 22.1 | 0.5
Cc1ccc(CSCCNS(C)(=O)=O)cc1 | 0.8 | -8.3 | 21.4 | -1.8 | 19.6 | 0.8
CS(=O)(=O)N(CC(=O)N1CCN(c2cccc(Cl)c2)CC1)C1CCCCC1 | 0.7 | -5.4 | 27.3 | 27.3 | 32.2 | 0.7
O=S(=O)(c1ccc(-c2csc(-c3cccnc3)n2)cc1)N1CCCCC1 | . | -0.6 | . | 40.7* | . | .
Cc1c(N(C(=O)c2cc(=O)[nH]c3ccccc23)C(C)C)c(=O)n(-c2ccccc2)n1C | 1 | -2.2 | 13.1 | 4.7 | -2.9 | 0.9
O=S(=O)(Cc1ccccc1)N1CCCC(c2nc(-c3ccc(F)cc3)no2)C1 (configuration not stated) | 0.9 | 2.2 | 19.8 | 33.4* | 10.4 | 0.8
CCC(=O)N/C=C/n1cnc2cc(C(F)(F)F)ccc21 | 0.6 | 0.8 | 80.5* | 7.9 | 38.4 | 0.2
CN(c1cccc(NC(=O)COc2ccccc2)c1)S(C)(=O)=O | 1 | 0.0 | 18.8 | -1.9 | 4.6 | 0.8
CCC(=Nc1ccc(N)cc1)C1=C(O)C(C(=O)OC)C(C)(C)CC1=O (configuration not stated) | 0.7 | -3.4 | 20.6 | -4.0 | 28.7 | 0.8
CCOc1ccccc1NC(=O)C1CCN(c2ccc(S(=O)(=O)N3CCCC3)cc2)CC1 | 0.5 | -9.1 | 44.0 | 6.8 | 54.4* | 0.6
CC(C)Nc1nc(NC(C)C)nc(OCCOC(=O)Nc2ccccc2)n1 | 0.7 | -2.0 | 30.4 | 9.5 | 29.8 | 0.7
COc1ccc(C(CC(=O)O)NC(=O)COc2ccccc2)cc1OC (configuration not stated) | 1.2 | -1.4 | -17.2 | -3.3 | -15.2 | 1.2

From PubChem
